The whole screen tested about 2,100 compounds, of which about 1,100 (52%) were called active. Roughly 27% stayed inconclusive and do not appear here. The set was probably picked from earlier hits. This is one part of the list. Values without a mark were called inactive. The call rests on the fitted dose curve; in most records, active means well fitted inhibition curve with a large enough effect; inconclusive means small, poorly fitted or top-dose-only effect; inactive means no such curve, though single readings can be large or run the other way.
Potency means the concentration at half of the fitted maximal effect.

This test deals with DNA dC->dU-editing enzyme APOBEC-3G (Homo sapiens) (UniProt Q9HC16). As to the kind of experiment: qHTS for inhibitors of Vif-A3G interactions: Cherry picks counterscreen.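 Further: hits raise yellow fluorescence by blocking Vif-driven A3G-eYFP degradation; nearly all actives have a fitted effect of over 70% in size.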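 On max response: max response given as percent of control signal.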 The note with it: HeLa A3G-eYFP + Vif (tagged APOBEC3G with the HIV-1 protein that degrades it), eYFP fluorescence, 24 h. The procedure, abridged: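 HeLa cells stably expressing A3G-eYFP and Vif were treated for 24 h at 37 deg C with compounds at several concentrations; yellow fluorescence (Ex 488 nm, Em 500-530 nm) read by Acumen Explorer, MG132 as positive control.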
DNA dC->dU-editing enzyme APOBEC-3G (Homo sapiens), sequence (Q9HC16 whole entry, looked up): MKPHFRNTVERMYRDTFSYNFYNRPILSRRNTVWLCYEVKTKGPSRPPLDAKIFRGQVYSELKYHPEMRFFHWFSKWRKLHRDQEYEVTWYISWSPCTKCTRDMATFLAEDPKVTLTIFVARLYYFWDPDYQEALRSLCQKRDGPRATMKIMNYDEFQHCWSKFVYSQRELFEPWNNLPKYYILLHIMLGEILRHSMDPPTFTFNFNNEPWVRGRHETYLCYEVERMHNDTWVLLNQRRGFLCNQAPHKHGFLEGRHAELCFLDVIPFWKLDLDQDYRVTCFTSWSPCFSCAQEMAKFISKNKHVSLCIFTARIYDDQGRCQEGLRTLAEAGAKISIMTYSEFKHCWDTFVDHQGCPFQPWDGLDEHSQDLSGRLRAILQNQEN
`CCc1ccc2nc(SCC(=O)N3CC(=O)Nc4ccccc43)c(C#N)cc2c1`: the Potency is 12.5 µM (active). For the compound `COc1ccc(NC(=O)/C(C#N)=C\C=C\c2ccco2)cc1`, the Potency is 14 µM (active). For `COC(=O)c1sccc1NC(=S)Nc1cc(C)cc(C)c1`, the max response was 5.75%. On the same count and under the same terms, in the case of `CCCCOc1ccc(/C=C/C2=CC(C)(C)NC(=S)N2)cc1OCC` it was -1.97%. On to `N#Cc1ccc(-c2cccnc2)nc1SCC(=O)c1ccccc1`, for which the Potency was 2.91 µM (active). On the same count and under the same terms, the same measure for `COc1ccc(C2CC(c3ccncc3)=NN2c2ccc(S(N)(=O)=O)cc2)cc1` (centres undefined): 5.17 µM (active). Take `Cc1ccc(-n2c(=O)c3ccc(C(=O)NCc4ccccc4Cl)cc3n(CC(=O)Nc3cccc(Cl)c3)c2=O)cc1`: the max response was -24%. In the case of `Cc1cc(-c2ccccc2)c2c3c(c(-c4ccccc4)n2n1)c(=O)n(C)c(=O)n3C`, the max response was 9.15%. The same measure, in the same setting: the same measure for `Cc1cccc(/C=C/C(=O)c2ccc([N+](=O)[O-])o2)c1`: -131%.

As to `CSCC[C@H](NC(=O)[C@H](Cc1ccccc1)n1c(=O)[nH]c2ccccc2c1=O)C(=O)N1CCC[C@@H]1C(=O)O`, the max response was 6.25%. In the case of `Cc1nonc1NC(=O)CSc1nc2c(C)cccc2cc1C#N`, the Potency was 20.6 µM (active). Still for that read-out and setting: in the case of `COc1ccc(NC(=S)NN(C)C(=S)Nc2ccc(OC)cc2)cc1` it was 6.27 µM (active); in that of `COc1cc(OC)cc(C(=O)N/N=C/c2ccc(OC)c(COc3ccc4ccccc4c3)c2)c1`, 15.8 µM (active); in that of `N#CCc1ccc(NC(=O)/C=C/c2ccc([N+](=O)[O-])o2)cc1`, 13 µM (active). For `O=C1S/C(=C/c2ccc(N3CCOCC3)o2)C(=O)N1Cc1c(F)cccc1Cl`, the Potency was 2.8 µM (active). `CCOC(=O)c1c(NC(=O)CSc2nc3ccc(OC)cc3[nH]2)sc2c1CC(C)(C)NC2(C)C`: the max response was -23%. The same measure, in the same setting: in the case of `Cc1ccc(-n2nc3c(SCCN4CCOCC4)nnc(C)c3c2C)cc1` it was -27.8%. On to `Cc1c(=O)n(OCc2ccc(Cl)cc2)c2ccccc2[n+]1[O-]`, for which the max response was -2.47%.

In the case of `CN(C)c1ccc(Nc2nc3ccccc3n3nnnc23)cc1`, the max response is -13.6%. Take `CCN(CC)c1ccc(/C=C/c2ccncc2)cc1`: the Potency is 4.61 µM (active). Same read-out and setting: the same measure for `CCOc1cc(-c2nnc(SCC(=O)NCc3ccccc3)nc2-c2ccc(OC)c(OCC)c2)ccc1OC`: 2.31 µM (active). The same measure, in the same setting: in the case of `CC1(C(=O)NCc2ccccc2)Cc2c(-c3cccc(C(N)=O)c3)ccnc2O1` (centres undefined) it was 6.27 µM (active).

For the compound `COc1ccc(-c2cnc3c(NC=O)cc(-c4ccoc4)cn23)cc1OC`, the Potency is 11.2 µM (active). `CN(C)c1ccc(/C=C2\SC(=S)N(Nc3ncc(C(F)(F)F)cc3Cl)C2=O)cc1`: the Potency was 5.17 µM (active). The same measure, in the same setting: the same measure for `O=C(O)c1cccc(-c2ccc(/C=N/Nc3ccc([N+](=O)[O-])cc3)o2)c1`: 14.6 µM (active).

In the case of `COc1cc(/C=C2/SC(=S)N(CC3CCCO3)C2=O)ccc1O` (centres undefined), the Potency was 16.4 µM (active). Regarding `O=C1[C@@H]2[C@@H](CN3CN(c4ccccc4)N=C(c4ccccc4)[C@@]23c2ccccc2)C(=O)N1c1ccccc1`, the max response was 3.63%. In the case of `O=C(NC(=S)N1CCc2ccccc21)c1ccco1`, the max response is 4.59%. In the case of `CCCN1CCC(=NNc2ccc(S(=O)(=O)N3CCOCC3)cc2[N+](=O)[O-])CC1`, the Potency was 14 µM (active). With `Cc1ccc(N=C2NC(=O)/C(=C/c3cccn3C)S2)cc1`, the Potency was 14 µM (active). On the same count and under the same terms, the same measure for `O=C1c2ccccc2-c2onc3c(N4CCN(C5CCCCC5)CC4)cc(NCCO)c1c23`: 2.59 µM (active); for `COc1ccc2o/c(=N/NC(=O)c3cccs3)c(C(N)=O)cc2c1`: 12.5 µM (active). Same read-out and setting: in the case of `Cc1nc(-c2ccc(Cl)cc2)sc1C(=O)NN` it was 15.8 µM (active). In the case of `Cc1ccc(/C=N/NC(=O)c2cc(-c3ccccc3)nc3ccccc23)o1`, the Potency is 19.8 µM (active). The same measure, in the same setting: the same measure for `Cc1ccc(-c2cc(NC=O)c3ncc(-c4cnn(C)c4)n3c2)cc1`: 3.14 µM (active). `COc1ccccc1Nc1cc2cc(Br)ccc2c(=O)[nH]1`: the Potency is 15.8 µM (active). On the same count and under the same terms, the same measure for `CCOC(=O)/C=c1/s/c(=C\c2c(OC)ccc3ccccc23)c(=O)n1CC(=O)NCC1CCCO1` (centres undefined): 11.2 µM (active).

Regarding `O=C1COc2ccc(C(=O)CSc3nc4ccccc4c(=O)n3-c3ccc(Cl)c(Cl)c3)cc2N1`, the Potency was 18.4 µM (active). Consider `COc1ccccc1C=CC(=O)C=Cc1ccccc1OC`, for which the Potency was 6.27 µM (active). Still for that read-out and setting: the same measure for `O=[N+]([O-])c1ccc(N/N=C/c2c[nH]c3ccccc23)cc1`: 16.4 µM (active). Same read-out and setting: in the case of `Cc1ccc(S(=O)(=O)Nc2cc(-c3nn(C)c(=O)c4ccccc34)ccc2N2CCOCC2)cc1` it was 15.8 µM (active). On the same count and under the same terms, in the case of `O=c1[nH]c(NCc2ccco2)nnc1Cc1ccccc1Cl` it was 15.8 µM (active); in that of `COc1ccc(NC(=O)c2sc3nc4c(cc3c2N)CN(Cc2ccccc2)CC4)c(OC)c1`, 18.4 µM (active); in that of `Fc1ccccc1Nc1nc2ccccc2n2nnnc12`, 20.6 µM (active). With `COc1cc(/C=N/Nc2ccc(Cl)nn2)cc(OC)c1O`, the max response was -0.979%. Turning to `CC(C)(C)NC(=S)N/N=C\c1ccc(-c2ccc([N+](=O)[O-])cc2)o1`, the Potency is 10.3 µM (active).

For `COC(=O)Nc1ccc(S(=O)(=O)N2CCCc3ccccc32)cc1`, the Potency was 3.53 µM (active). On the same count and under the same terms, the same measure for `Fc1cccc(Cc2c(-c3ccco3)nc3ccc(Br)cn23)c1`: 14 µM (active); for `COc1ccc(-n2c(O)c(/C=N/NS(=O)(=O)c3ccc(C)c([N+](=O)[O-])c3)c3ccccc3c2=O)cc1OC`: 4.61 µM (active); for `COc1ccc2nc3ccccc3nc2c1NC(=O)c1ccc(Br)cc1`: 14.6 µM (active). In the case of `CCCn1nnc(NC(=S)NC(=O)c2ccccc2OC)n1`, the max response is 9.21%. As for `CN(C)c1ccc(/C=C/c2ccnc3c(N)cccc23)cc1`, the Potency is 14.6 µM (active). The same measure, in the same setting: in the case of `N#CC1=C(N)Oc2cc(N)ccc2C1c1ccccc1F` (centres undefined) it was 9.94 µM (active); in that of `O=C(N/N=C/c1cccc2ccccc12)c1cc2ccccc2o1`, 9.94 µM (active); in that of `Cc1nc2cc(NC(=O)CSc3nc4c(C)cccc4cc3C#N)ccc2s1`, 20.6 µM (active).

Consider `O=C1NC(=Nc2ccccc2Cl)S/C1=C\c1cc([N+](=O)[O-])ccc1O`, for which the max response is -33%. Same read-out and setting: in the case of `O=C(CSc1n[nH]c(-c2ccccn2)n1)Nc1ccc(Cl)cc1` it was 17.5%. Turning to `COc1cccc(/C=N/n2c(C3CCCCC3)n[nH]c2=S)c1O`, the max response is 12.3%. In the case of `CC1(C(=O)NCc2ccco2)Cc2c(-c3cccc(C(N)=O)c3)ccnc2O1` (centres undefined), the Potency was 7.04 µM (active).

Turning to `O=C1NC(=Nc2ccc(O)cc2)S/C1=C/c1ccco1`, the Potency is 8.86 µM (active). Take `COc1cc(OC)c(OC)cc1/C=C1\Oc2cc(OCC(=O)N3Cc4ccccc4C[C@H]3C(=O)O)ccc2C1=O`: the Potency is 2.06 µM (active). Same read-out and setting: in the case of `CC(/C=N/NC(=O)c1cccc(F)c1)=C\c1ccccc1` it was 9.94 µM (active); in that of `CN(C)c1ccc(/C=C2\SC(N3CCCCC3)=NC2=O)cc1`, 20.6 µM (active). `CCCN1C(=O)/C(=C\C=C2\N(CC)c3ccccc3C2(C)C)SC1=S`: the Potency is 2.06 µM (active).

Regarding `O=S(=O)(Nc1nc2ccccc2nc1Nc1cccc(S(=O)(=O)N2CCCCC2)c1)c1ccccc1`, the Potency is 20.6 µM (active). For `CCS(=O)(=O)N1N=C(c2cccc(NS(C)(=O)=O)c2)CC1c1ccc(C)cc1` (centres undefined), the Potency is 23.1 µM (active). Consider `COc1cccc(Cn2c(-c3nonc3NC(C)=O)nc3ccccc32)c1`, for which the Potency was 11.6 µM (active). Still for that read-out and setting: the same measure for `c1ccc(-c2cnn3c(-c4ccccc4)c(-c4ccccc4)nc3n2)cc1`: 2.59 µM (active). With `c1ccc(N=NC2=NN(c3ccccc3)CS2)cc1`, the max response is 20.9%. The same measure, in the same setting: the same measure for `C[C@@H]1O[C@@H](O[C@@H]2C(=O)c3c(O)cc(O)cc3O[C@H]2c2ccc(O)c(O)c2)[C@H](O)[C@H](O)[C@H]1O`: -0.692%; for `Cc1ccccc1NCC(=O)N=Nc1c(O)[nH]c2ccc([N+](=O)[O-])cc12`: -0.0304%. Regarding `CCOC(=O)c1c(Nc2ccc(Cl)cc2)sc(/C=C2\C=Nc3ccccc32)c1O`, the Potency is 20.6 µM (active). Still for that read-out and setting: in the case of `O=C1c2ccccc2C(=O)c2c(/C=C/N3CCCCC3)ccnc21` it was 23.1 µM (active); in that of `O=c1c2ccccc2sc2ccc(NCCCN3CCOCC3)cc12`, 23.1 µM (active). On to `Cc1nnc(NC(=O)CSc2nc(C(C)C)nc3ccccc23)s1`, for which the Potency was 6.27 µM (active). Consider `COCc1cc(C)nc(SCC(=O)Nc2ccc3[nH]c(=O)[nH]c3c2)c1C#N`, for which the max response is -18.1%. As for `CCOc1cc(C(=O)NN=C2CCCC2)cc(OCC)c1OCC`, the max response is -1.27%. In the case of `CCNc1cc(N2CCN(C3CCCCC3)CC2)c2noc3c2c1C(=O)c1ccccc1-3`, the Potency is 7.31 µM (active). Same read-out and setting: the same measure for `Cc1cccc2cc3c(N)c(C(=O)Nc4ccc(N5CCOCC5)cc4)sc3nc12`: 14 µM (active). Same read-out and setting: in the case of `C=CCn1cc(/C=C/c2cc[n+](C)cc2)c2ccccc21` it was 0.886 µM (active).

Consider `Nc1c(C(=O)c2ccccc2)sc2nsc(SCCN3CCOCC3)c12`, for which the Potency was 4.61 µM (active).

Regarding `O=C(N/N=C/c1c(O)n(-c2ccc(Cl)cn2)c(=O)c2ccccc12)c1ccncc1`, the max response was -19.7%.

On to `COCCN(CCOC)Cc1c(O)ccc2c1O/C(=C\c1ccc(C)o1)C2=O`, for which the max response was -11.8%. Take `CCCCCCN1C[C@H](O)[C@@H](n2cc(COC(=O)c3ccccc3)nn2)C[C@@H]1c1ccc(C)cc1`: the max response was 4.43%. As for `COc1ccc(/C=c2\s/c(=C/C(=O)c3ccc(C)cc3)[nH]c2=O)c(OC)c1`, the Potency is 20.6 µM (active). The same measure, in the same setting: the same measure for `C=CCN1C(=O)/C(=C2/Sc3ccc(OC)cc3N2C)SC1=Nc1cccc(O)c1`: 18.4 µM (active); for `COc1c(-c2ccc(O)c(O)c2)oc2cc(O)cc(O)c2c1=O`: 7.9 µM (active); for `COc1cc(N(C)C)c(OC)cc1/C=C/c1ccnc2ccccc12`: 23.1 µM (active).

In the case of `COc1ccc(-c2n[nH]c3c2CN(C(=O)c2ccc(OC)c(OC)c2)CC3)cc1`, the Potency was 9.94 µM (active).

These data come from PubChem BioAssay AID651813 (National Center for Advancing Translational Sciences (NCATS), 2012).
